Screening data from PubChem.
This is a sample that favours compounds with a hit; in the whole collection about 4.8% have one here.
ATXN2 expr inh = inhibitors of ATXN2 expression. AID 1745845. Potency, µM (series often up to 57 µM), for the others: top-dose activity change, negative = inhibition, hits mostly inhibitors. HEK-293 ATXN2-luciferase reporter, luminescence, 24 h. 360,000 tested, 0.72% active; further: potency means the concentration at half of the fitted maximal effect; on the % scale 0 is the no-effect control and ±100 the full control effect; nearly all actives have a fitted effect of over 55% in size
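qHTS (up to 57 uM final) was run with 24 h compound exposure of reporter cells at 37 °C. Each well was multiplexed: SteadyGlo luminescence measured ATXN2-luciferase expression after a fluorogenic Gly-Phe-AFC viability readout (25 uM final).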
IL1B secr inh = inhibitors of inflammasome signaling (IL-1 beta secretion); THP-1 LPS/ATP IL-1B secretion, AlphaLISA, 16 h; hits give low values; 360,000 tested, 4.7% active; activity change, % at 57.5 µM; AID 743279; in the data active means activity change below about -50%; inconclusive means mostly about -30% to -49%; further: on the % scale 0 is the no-effect control and ±100 the full control effect
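THP-1 cells pretreated 1 hr with compounds (up to 57.5 uM final), then stimulated with LPS (250 ng/mL final) plus ATP (1.25 mM final); secreted IL-1B measured by AlphaLISA after 16 hr, decreased signal indicating inhibition.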
USP1-UAF1 inh = inhibitors of human USP1/UAF1 deubiquitinase; recombinant USP1/UAF1, Ub-Rhodamine cleavage fluorescence; Potency, µM (top dose mostly 57.1 µM), without a hit: top-dose activity change, negative = inhibition, hits mostly inhibitors; 390,000 tested, 0.23% active; O94782; further: potency means the concentration at half of the fitted maximal effect; on the % scale 0 is the no-effect control and ±100 the full control effect; nearly all actives have a fitted effect of over 60% in size
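USP1/UAF1 complex (1 nM) preincubated 15 min at room temperature with compound, then Ub-Rho substrate (150 nM final) added. Kinetic fluorescence at 480/540 nm over 6 reads at 60 s intervals; 50 mM HEPES pH 7.8, 0.5 mM EDTA, 0.1 mg/ml BSA, 1 mM TCEP, 0.01% Tween-20.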
USP2a block = USP2a (human) protease inhibition; USP2 core, Ub-CHOP2 coupled fluorogenic reporter, 485/531; Potency, µM (series often up to 38.3 µM), for the others: top-dose activity change, negative = inhibition, most hits filed as inhibitors; 330,000 tested, 0.01% active; AID 463254;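 further: potency means the concentration at half of the fitted maximal effect; plate controls were DMSO wells for no effect and full inhibition by NEM control for full effect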
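Deubiquitinase activity read as fluorescence (485/531 nm) after Ub-CHOP2 cleavage activates the enterokinase reporter on its substrate; USP2 core 10nM, Ub-CHOP2 and substrate 25nM each, 30min compound preincubation then 60min RT; data normalized to NEM, curves fitted.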
S2 tox = reduces viability in counter-screen for ATXN expression inhibitors; S2 cells (HEK-293 line with an ATXN2-luciferase reporter) viability, CellTiter-Fluor protease fluorescence, 24 h; Potency, µM (top dose mostly 56.7 µM), actives largely listed as cytotoxic; 400,000 tested, 0.49% active; AID 651635; further: potency means the concentration at half of the fitted maximal effect; nearly all actives have a fitted effect of over 40% in size
Active calls of the source: *; i = inactive; ? = inconclusive; nt = not tested or not shown; [ ] = dose if it differs, or a comment. Unless noted, the call rests on the fitted dose curve; in most records, active means well fitted curve in the direction sought with a large enough effect; inconclusive means small, poorly fitted or top-dose-only effect, or another doubt; inactive means no such curve, though single readings can be large; an effect the other way counts as inactive or inconclusive.

SMILES | ATXN2 expr inh | IL1B secr inh | USP1-UAF1 inh | USP2a block | S2 tox
C/C(Cl)=C\Cn1c(O)c(N=O)c2ccccc21 | -20.7% | -98.3* | -20.8% | 2.9% | i
CCCN(CC(=O)Nc1ccccc1C)C(=O)c1ccc(N2CCCC(C)C2)c([N+](=O)[O-])c1 (stereo not drawn) | -11.6% | -71.3* | -21.0% | nt | i
O=C(CC1SC(=Nc2ccccc2)N(CCc2c[nH]c3ccccc23)C1=O)Nc1ccccc1F (stereo not drawn) | -30.5% | -80.2* | ? | -0.4% | i
CC(C)(C)c1ccccc1OCCCCCNCCO | -36.2% | -53.3* | -5.1% | 0.7% | i
COc1ccc(C(=O)NCCn2cc(SCC(=O)Nc3ccc(C)cc3)c3ccccc32)cc1 | ? | nt | -9.8% | nt | ?
COP(=O)(OC)c1ccc(NCc2cc(O)ccc2O)cc1 | 9.4% | 0.0 | ? | nt | i
COc1ccc(C(C(=O)NCc2ccccc2)N(C(=O)c2snc(C(N)=O)c2N)c2ccccc2OC)cc1 (stereo not drawn) | ? | -54.5* | -18.1% | 1.2% | i
COc1ccc(NC(=O)Nc2nc3c(s2)CCCC3)cc1 | 51.4% | -52.4* | -10.5% | -2.2% | ?
CON=C(C(=O)N[C@@H]1C(=O)N2C(C(=O)O)=C(CSC(=O)c3ccco3)CS[C@H]12)c1csc(N)n1 | 2.2% | nt | nt | nt | nt
COc1ccc(C2=Nn3c(nnc3-c3ccccc3)SC2)cc1OC | -0.4% | 0.8 | -1.5% | 1.5% | i
CCCc1c(-c2ccc(Cl)cc2)ncn1CCc1ccccc1OC | ? | -92.9* | nt | nt | 35.5µM*
O=C(O)c1ccc(N=N/C(=N\Nc2ccc(C(=O)O)cc2)c2ccccc2)cc1 | 1.2% | -4.2 | ? | -14.6% | 12.6µM*
O=[N+]([O-])c1ccc(S(=O)(=O)CC(CN2CCOCC2)N2CCOCC2)cc1 (stereo not drawn) | 18.4% | -73.6* | -14.5% | 0.7% | ?
O=C(CN(c1cccc(C(F)(F)F)c1)S(=O)(=O)c1ccc(Cl)c([N+](=O)[O-])c1)NCc1ccc(F)cc1 | ? | -99.3* | -13.1% | -0.1% | 31.6µM*
CCN(CC)S(=O)(=O)c1ccc(N/N=C/c2ccc(O)cc2O)nc1 | 2.82µM* | 82.4 | -9.0% | -0.9% | ?
CCOC(=O)C1=Nc2ccccc2C1=[N+]=[N-] | ? | -71.1* | -21.0% | 5.2% | nt
CCCCOC(=O)Nc1ccc(S(=O)(=O)Nc2ccc([N+](=O)[O-])cc2)cc1 | 12.6% | 9.9 | -21.3% | -0.2% | i
O=C(N/N=C/c1ccc([N+](=O)[O-])s1)c1ccccc1Br | ? | -63.4* | -23.5% | -0.2% | ?
COc1cc(F)ccc1-c1csc(C(O)c2ccc(F)c(F)c2)n1 (stereo not drawn) | -18.8% | -4.8 | nt | nt | ?
C=CCSc1nnc(-c2cc3c(-c4ccccc4)nn(C)c3s2)n1C | 98.4% | -62.0* | 1.3% | -5.4% | i
CCOc1ccc(NC(=S)N2CCCN(Cc3cccc(Cl)c3)C2)cc1 | 0.0% | -60.7* | -28.3% | -0.5% | i
Cc1nc2cc(C)c(C)cc2s1 | -17.1% | -4.8 | -16.6% | 0.1% | i
COc1cc(C=C(c2nc3ccccc3s2)c2nc3ccccc3s2)cc(OC)c1O | 11.6% | -82.5* | -21.5% | -2.1% | i
N#Cc1c(Nc2ccccc2Cl)s[nH]c1=O | -11.0% | -59.3* | -23.0% | 0.7% | i
c1ccc2[nH]c(CSc3nnc(-c4ccncc4)o3)nc2c1 | -1.8% | 14.7 | 3.1% | -2.1% | i
SMILES | ATXN2 expr inh | IL1B secr inh | USP1-UAF1 inh | USP2a block | S2 tox
CCn1c(=O)c(=O)n(CC)c2cc(N3CCCCC3)c(NC(=O)c3ccccc3OC)cc21 | -1.4% | nt | -8.8% | nt | i
Cc1ccc(C(=O)c2cc(C)sc2N)cc1 | -9.7%[11.3 µM] | -19.8 | ? | -0.6% | i
Cc1ccc(-c2nc(CCNC(=O)c3ccco3)cs2)cc1 | -0.8% | -2.1 | -8.5% | 0.3% | i
CN(CCC#N)C(=O)CSc1nnc(-c2c[nH]c3ccccc23)o1 | nt | -8.9 | -19.8% | 1.3% | i
c1ccc(C(c2nnnn2C2CCCC2)N2CCN(c3ccccc3)CC2)cc1 (stereo not drawn) | -7.8% | -50.2* | -10.3% | 3.2% | i
CN(c1ccc(C(=O)N2CCN(Cc3ccc4c(c3)OCO4)CC2)cc1)S(C)(=O)=O | -16.4% | 0.4 | 0.9% | 4.0% | i
